Results published in PubChem BioAssay (NCI).
The panel holds about 83,000 compounds, 20% with a hit somewhere; the sample as a whole holds those more often.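 For each line, cells grew in 96-well plates with the test compound present at a single concentration for 48 hours.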 Unmarked numbers belong to inactive results. The source made the active and inactive calls. Rule for the calls: active = growth percent below 10; inactive = the rest.

Each molecule was assayed on SN12C renal (assay: NCI-60 one-dose screen, 48 h (100 = growth as untreated, 0 = no growth, -100 = all killed)). Details: 10 µM unless noted.

SMILES | growth
CCOc1ccc(NC(=O)Nc2cc(C(C)C)ccc2C)cc1 | 57.3%
NS(=O)(=O)c1ccc(-n2nc(-c3ccc(Cl)cc3)ccc2=O)cc1 | 109%
COC(OC)C1(c2ccccc2)NC(=O)NC1=O (stereo not drawn) | 101%
CC1=C[S+](c2ccccc2)c2cccc3cc4ccccc4c1c23 (stereo not drawn) | -60.2% (active)
O=C(Nc1ccccc1F)Nc1ccccc1Cl | 104%
O=C(C[n+]1ccccc1Cl)c1ccc2c(c1)CCCC2 | 101%
COc1cc(-c2nc3sc(C)cn3c2/C=C2\C(=O)Nc3ccccc32)c(Br)c(OC)c1OC | 90.9%
CC1(C)N=C(N)N=C(N)N1c1cccc(CCCCc2ccccc2)c1 | 9.06% (active)
COc1ccc(/C=C2\CS(=O)(=O)C/C(=C\c3ccc(OC)cc3)C2=O)cc1 | -52.1% (active)
CN1CCN(CC(O)COc2c(Br)c(Br)c(Br)c3c2OC(C)(C)C3)CC1 (stereo not drawn) | 92.5%
CC1(C)N=C(N)N=C(N)N1c1ccc(OCC(=O)Nc2ccccc2)c(Cl)c1 | 30.5%
COc1ccc2c(c1)nnc1c3cccnc3[nH]c21 | -22.2% (active)
CC(=O)N[C@@H](CNC(=O)c1cc(NC(=O)c2cc(NC(=O)c3cc(NC(=O)c4nccn4C)cn3C)cn2C)cn1C)CC(=O)Nc1cn(C)c(C(=O)Nc2cc(C(=O)Nc3cc(C(=O)Nc4cc(C(=O)NCCCN(C)CCCNC(=O)c5cccc(C(=O)O)c5)n(C)c4)n(C)c3)n(C)c2)n1 | 100%
Nc1ccc(S(=O)(=O)Nc2cc(I)cc(I)c2)cc1 | 115%
Nc1nc2ccc(CNc3ccc(C(=O)NC(CC(=O)O)C(=O)O)cc3)cc2c(=O)[nH]1 (stereo not drawn) | 41.3%
Cc1cn(C2CC(F)C(CO)O2)c(=O)[nH]c1=O (stereo not drawn) | 94.8%
CN(C)C(=O)Nc1nc2cc(Cl)c(Cl)cc2[nH]1 | 51%
Cc1cccc(NC(=O)CCc2ccc(N3C(N)=NC(N)=NC3(C)C)cc2)c1 | 30.3%
COc1cc(/C=C/C(=O)c2c(C)[n+]([O-])c3ccccc3[n+]2[O-])ccc1O | 101%

SMILES | growth
CCC1CN2C(=N1)c1ccccc1-c1cc(Cl)ccc12 (stereo not drawn) | 18.5%
CC(C(C(=O)N1CCCCC1)N1CCCCC1)N1CCCCC1 (stereo not drawn) | 102%
NC(CSC(c1ccccc1)(c1ccccc1)c1ccc(F)cc1)C(=O)O (stereo not drawn) | 39%
CS(=O)(=O)OCC(COS(C)(=O)=O)C(c1ccccc1)c1ccccc1 | 89.2%
S=c1ssnc1-c1ccccn1 | 38%
O=C(Cn1c2ccccc2c2ccncc21)N/N=C/c1cc(O)c(O)c(O)c1 | 104%
CN(C)c1ccc(/C=N/N=C(N)N)cc1 | 82.3%
Cc1cc2c(cc1C)N(C(=O)CCl)CCN2C(=O)CCl | -38.4% (active)
O=C(O)c1cc2ccccc2cc1Nc1ccccc1 | 101%
O=C(Nc1ccccc1Cl)c1c[nH]c(=O)c(-c2ccc(N3CCCOC4(CC4)C3)cc2)c1 | 74.9%
Clc1ccc2c(c1)nnn1c3ncccc3c(Br)c21 | 91.9%
Cc1nssc1=S | 118%
FC(F)(F)c1cn(CC2CNC2)c2ncnc(Cl)c12 | 102%
CN1CCN(Cn2nc(-c3cc(Cl)cc(Cl)c3Cl)n(/N=C/c3ccc(Cl)cc3)c2=S)CC1 | 96.4%
NC(N)=N/N=C/c1ccc([N+](=O)[O-])cc1 | 96.7%
CC1=C2C(=C[C@@](C)(CO)[C@@H]2OC(=O)N(C)CCN(C)C(=O)OC(C)(C)C)C(=O)[C@](C)(O)C12CC2 | 73%
Nc1nc(=S)ss1 | 97.7%
COC(=O)c1oc2c(C(C)=O)c(OCCN3CCCCC3)ccc2c1C | 119%
Cc1cc[n+](CCCC[n+]2ccc(C)cc2)cc1 | 97.4%
